Reference: the supplement of paper PMC10849652
Of roughly 7,900 targets only a part is listed; those with a hit were picked by preference. About 0.6% of all pairs of compound and target were hits. Values without a mark were called inactive.

Key:
Test in all cases: log2 fold change, soluble protein after heating vs DMSO (PISA); higher = thermal stabilisation; K562 cells, 10 uM, 30 min; active = over 0.2 and 3.5 SD of the protein, either way, in both replicates (recomputed)
erlotinib = compound: C#Cc1cccc(Nc2ncnc3cc(OCCOC)c(OCCOC)cc23)c1 [erlotinib]
Summary of the method: (§1)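 K562 cells at 2×10^6 cells/mL were treated for 30 min with 10 μM compound, and aliquots were heated for 3 min over 48°C-58°C before pooling. Extraction used PBS with 0.5% NP-40 at 4°C, and soluble protein was the supernatant after 21,000xg for 90 min, measured by TMTpro 16plex LC-MS/MS with channel sums equalised. Thermal stability values, relative to control samples and from duplicates, are log2 fold changes.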

[1] = compound: C/C(=N\NC(=O)C1=CC(=CC=C1)S(=O)(=O)N2CCOCC2)/C3=C(C=CC(=C3)Cl)O
Summary of the method: as §1

[2] = compound: C1=CC(=C(C=C1Cl)C2=NC3=NC=CN=C3C(=N2)NC4=CC=NC=C4)F
Summary of the method: as §1

[3] = compound: C1=CC(=CC=C1C2=NC3=C(N2)C=C(C=C3)C(=O)N)OC4=CC=C(C=C4)Cl
Summary of the method: as §1

[4] = compound: C1=CC2=C(C=CC(=C2)/C=C\3/C(=O)NC(=NCC4=CC=CS4)S3)N=C1
Summary of the method: as §1

[5] = compound: C1=CC2=NC=CN=C2C=C1/C=C/3\C(=O)NC(=O)S3
Summary of the method: as §1

[6] = compound: C1=CC=C(C=C1)C2=NC(=C(N2)C3=CC=NC=C3)C4=CC(=C(C=C4)Cl)O
Summary of the method: as §1

[7] = compound: C1=CC=C2C(=C1)C3=NNC4=CC=CC(=C43)C2=O
Summary of the method: as §1

IRAK-1-4 Inhibitor I = compound: C1COCCN1CCN2C3=CC=CC=C3N=C2NC(=O)C4=CC(=CC=C4)[N+](=O)[O-] [IRAK-1-4 Inhibitor I]
Summary of the method: as §1

ibrutinib = compound: C=CC(=O)N1CCC[C@@H](n2nc(-c3ccc(Oc4ccccc4)cc3)c3c(N)ncnc32)C1 [ibrutinib]
Summary of the method: as §1

[8] = compound: CC(=O)c1cnc2ccc(-c3cc(Cl)c(O)c(Cl)c3)nc2c1N[C@H]1CC[C@H](CN(C)C)CC1
Summary of the method: as §1

ralimetinib = compound: CC(C)(C)Cn1c(N)nc2ccc(-c3[nH]c(C(C)(C)C)nc3-c3ccc(F)cc3)nc21 [ralimetinib]
Summary of the method: as §1

[9] = compound: CC(C)(O)CC(=O)NCCn1ccc2ncnc(Nc3ccc(Oc4cccc(C(F)(F)F)c4)c(Cl)c3)c21
Summary of the method: as §1

[10] = compound: CC(C)C1=C2N=C(C=C(N2N=C1)NCC3=CC=CC=C3)NCCCCCCN
Summary of the method: as §1

[11] = compound: CC(C)C[C@@H](C=O)NC(=O)[C@H](CC(C)C)NC(=O)[C@H](CC(C)C)NC(=O)OCc1ccccc1
Summary of the method: as §1

pinometostat = compound: CC(C)N(C[C@H]1O[C@@H](n2cnc3c(N)ncnc32)[C@H](O)[C@@H]1O)[C@H]1C[C@@H](CCc2nc3cc(C(C)(C)C)ccc3[nH]2)C1 [pinometostat]
Summary of the method: as §1

[12] = compound: CC1=C(C(CC(=O)N1)C2=CC=C(C=C2)C(F)(F)F)C(=O)NC3=C(C=C4C(=C3)C=NN4)F
Summary of the method: as §1

[13] = compound: C1CCN(C1)C(=O)NC2=CC=CC(=C2)NC3=NC=C(C(=N3)NCCC4=CN=CN4)Br
Summary of the method: as §1

[14] = compound: C1CN(CCC1(CC2=CC=C(C=C2)Cl)N)C3=NC=NC4=C3C=CN4
Summary of the method: as §1

[15] = compound: CC1=C(C2=C(C=C1)C(=O)C3=CC=CC=C3N2CCCN)C
Summary of the method: as §1

Chain of UniProt Q9Y4K4 (Q9Y4K4 whole entry, looked up): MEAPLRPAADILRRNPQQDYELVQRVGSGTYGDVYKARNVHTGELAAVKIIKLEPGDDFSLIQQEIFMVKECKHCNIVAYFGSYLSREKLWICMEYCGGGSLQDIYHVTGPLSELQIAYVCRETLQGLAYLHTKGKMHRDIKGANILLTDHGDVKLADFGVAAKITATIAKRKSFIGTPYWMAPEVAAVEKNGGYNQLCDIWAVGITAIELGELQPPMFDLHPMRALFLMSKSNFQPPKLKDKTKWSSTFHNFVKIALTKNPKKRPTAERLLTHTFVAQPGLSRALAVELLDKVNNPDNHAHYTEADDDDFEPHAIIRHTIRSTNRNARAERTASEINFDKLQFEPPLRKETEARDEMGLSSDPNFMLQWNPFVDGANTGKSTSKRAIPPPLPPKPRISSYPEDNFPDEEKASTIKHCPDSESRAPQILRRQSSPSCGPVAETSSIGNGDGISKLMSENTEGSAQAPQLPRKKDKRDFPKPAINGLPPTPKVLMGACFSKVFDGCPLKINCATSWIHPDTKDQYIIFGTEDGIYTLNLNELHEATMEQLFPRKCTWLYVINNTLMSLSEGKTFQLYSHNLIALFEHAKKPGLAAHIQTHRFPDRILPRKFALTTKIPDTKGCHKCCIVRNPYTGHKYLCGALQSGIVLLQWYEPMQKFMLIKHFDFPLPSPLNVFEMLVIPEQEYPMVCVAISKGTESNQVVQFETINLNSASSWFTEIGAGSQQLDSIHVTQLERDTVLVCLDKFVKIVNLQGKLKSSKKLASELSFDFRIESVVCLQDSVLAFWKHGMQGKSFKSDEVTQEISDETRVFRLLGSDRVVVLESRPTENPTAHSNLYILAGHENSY
Chain of UniProt P50851 (P50851 whole entry, looked up): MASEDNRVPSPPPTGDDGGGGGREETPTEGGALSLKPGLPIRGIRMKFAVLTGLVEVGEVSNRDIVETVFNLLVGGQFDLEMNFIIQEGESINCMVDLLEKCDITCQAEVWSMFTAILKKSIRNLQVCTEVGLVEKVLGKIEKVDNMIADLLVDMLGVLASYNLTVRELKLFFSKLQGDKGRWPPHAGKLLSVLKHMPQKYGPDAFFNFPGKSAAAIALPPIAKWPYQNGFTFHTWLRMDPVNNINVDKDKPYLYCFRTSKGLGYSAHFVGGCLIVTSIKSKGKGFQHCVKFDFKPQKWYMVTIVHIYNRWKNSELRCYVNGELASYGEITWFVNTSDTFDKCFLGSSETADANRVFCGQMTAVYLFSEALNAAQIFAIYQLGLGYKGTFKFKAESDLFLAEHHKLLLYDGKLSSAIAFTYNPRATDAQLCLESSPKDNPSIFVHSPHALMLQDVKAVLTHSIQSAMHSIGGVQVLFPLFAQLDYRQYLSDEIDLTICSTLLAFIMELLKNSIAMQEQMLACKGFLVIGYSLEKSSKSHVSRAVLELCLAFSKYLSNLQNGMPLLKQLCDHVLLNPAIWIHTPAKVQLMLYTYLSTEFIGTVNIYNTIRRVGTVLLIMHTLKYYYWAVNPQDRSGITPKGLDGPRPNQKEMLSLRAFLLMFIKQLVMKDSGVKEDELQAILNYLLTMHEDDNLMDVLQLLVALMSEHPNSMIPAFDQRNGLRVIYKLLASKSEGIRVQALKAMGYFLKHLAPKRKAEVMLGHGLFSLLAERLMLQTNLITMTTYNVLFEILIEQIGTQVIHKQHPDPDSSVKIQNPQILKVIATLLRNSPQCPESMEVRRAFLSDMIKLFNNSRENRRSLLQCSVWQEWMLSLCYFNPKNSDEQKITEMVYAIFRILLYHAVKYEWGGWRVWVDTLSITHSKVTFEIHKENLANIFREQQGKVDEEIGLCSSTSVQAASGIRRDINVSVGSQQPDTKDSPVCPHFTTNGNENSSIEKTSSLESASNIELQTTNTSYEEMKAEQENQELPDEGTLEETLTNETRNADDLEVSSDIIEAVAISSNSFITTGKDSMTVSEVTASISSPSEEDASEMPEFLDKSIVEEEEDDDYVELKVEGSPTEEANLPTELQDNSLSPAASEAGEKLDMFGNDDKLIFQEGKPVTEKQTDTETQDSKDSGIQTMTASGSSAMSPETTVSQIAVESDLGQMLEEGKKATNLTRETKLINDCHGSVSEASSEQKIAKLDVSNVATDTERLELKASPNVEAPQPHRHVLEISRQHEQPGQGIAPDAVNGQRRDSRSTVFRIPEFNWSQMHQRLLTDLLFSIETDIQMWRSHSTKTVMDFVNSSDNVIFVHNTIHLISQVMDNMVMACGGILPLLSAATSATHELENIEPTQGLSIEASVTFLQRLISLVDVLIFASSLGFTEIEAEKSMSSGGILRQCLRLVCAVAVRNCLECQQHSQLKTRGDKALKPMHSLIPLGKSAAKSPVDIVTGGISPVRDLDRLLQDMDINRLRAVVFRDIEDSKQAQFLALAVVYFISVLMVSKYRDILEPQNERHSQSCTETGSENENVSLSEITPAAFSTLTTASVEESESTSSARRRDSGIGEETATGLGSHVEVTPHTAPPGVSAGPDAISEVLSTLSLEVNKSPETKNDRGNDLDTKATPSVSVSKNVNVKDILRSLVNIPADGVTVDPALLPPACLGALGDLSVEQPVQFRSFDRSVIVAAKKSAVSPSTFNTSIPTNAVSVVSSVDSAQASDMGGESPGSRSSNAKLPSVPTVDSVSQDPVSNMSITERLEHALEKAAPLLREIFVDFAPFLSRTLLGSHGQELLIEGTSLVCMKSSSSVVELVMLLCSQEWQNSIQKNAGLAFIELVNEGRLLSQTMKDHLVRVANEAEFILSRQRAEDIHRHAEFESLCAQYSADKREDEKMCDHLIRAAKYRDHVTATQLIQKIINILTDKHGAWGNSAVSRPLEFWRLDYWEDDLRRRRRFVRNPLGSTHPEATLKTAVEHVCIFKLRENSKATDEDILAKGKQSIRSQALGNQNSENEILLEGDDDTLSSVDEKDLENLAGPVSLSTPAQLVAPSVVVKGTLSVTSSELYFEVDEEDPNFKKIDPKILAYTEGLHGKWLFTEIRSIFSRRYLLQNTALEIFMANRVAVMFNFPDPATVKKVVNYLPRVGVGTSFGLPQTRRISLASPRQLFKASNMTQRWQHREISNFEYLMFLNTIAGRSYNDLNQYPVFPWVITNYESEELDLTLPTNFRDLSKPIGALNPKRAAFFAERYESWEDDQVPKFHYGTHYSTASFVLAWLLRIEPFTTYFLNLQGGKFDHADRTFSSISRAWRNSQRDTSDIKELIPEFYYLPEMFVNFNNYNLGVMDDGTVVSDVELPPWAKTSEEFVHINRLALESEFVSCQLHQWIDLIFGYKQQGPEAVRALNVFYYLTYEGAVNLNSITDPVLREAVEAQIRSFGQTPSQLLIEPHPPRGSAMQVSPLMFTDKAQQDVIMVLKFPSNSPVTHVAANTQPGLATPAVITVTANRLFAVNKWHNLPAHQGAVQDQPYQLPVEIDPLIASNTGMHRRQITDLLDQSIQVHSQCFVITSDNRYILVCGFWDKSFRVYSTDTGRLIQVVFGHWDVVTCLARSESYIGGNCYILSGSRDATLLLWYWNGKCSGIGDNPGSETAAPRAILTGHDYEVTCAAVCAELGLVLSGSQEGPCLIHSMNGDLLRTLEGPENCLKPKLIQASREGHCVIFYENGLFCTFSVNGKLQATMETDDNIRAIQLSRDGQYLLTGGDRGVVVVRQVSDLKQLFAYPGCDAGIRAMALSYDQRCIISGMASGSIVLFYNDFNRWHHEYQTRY
Chain of UniProt Q8NHS3 (Q8NHS3 whole entry, looked up): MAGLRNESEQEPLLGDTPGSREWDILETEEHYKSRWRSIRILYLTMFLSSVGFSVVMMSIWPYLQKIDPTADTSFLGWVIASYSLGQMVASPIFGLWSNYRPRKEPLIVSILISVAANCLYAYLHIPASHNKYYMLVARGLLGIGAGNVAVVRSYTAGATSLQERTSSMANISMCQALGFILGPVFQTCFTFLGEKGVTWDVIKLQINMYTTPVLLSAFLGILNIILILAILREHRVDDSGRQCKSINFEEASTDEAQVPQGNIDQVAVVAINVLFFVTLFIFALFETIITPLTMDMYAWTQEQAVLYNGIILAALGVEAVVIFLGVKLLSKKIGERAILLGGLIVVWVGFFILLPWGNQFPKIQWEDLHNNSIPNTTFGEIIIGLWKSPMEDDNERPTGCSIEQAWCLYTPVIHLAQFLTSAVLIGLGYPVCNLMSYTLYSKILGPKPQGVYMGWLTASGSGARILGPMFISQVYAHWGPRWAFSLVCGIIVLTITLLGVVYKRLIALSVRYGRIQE
Chain of UniProt Q9NQX7 (Q9NQX7 whole entry, looked up): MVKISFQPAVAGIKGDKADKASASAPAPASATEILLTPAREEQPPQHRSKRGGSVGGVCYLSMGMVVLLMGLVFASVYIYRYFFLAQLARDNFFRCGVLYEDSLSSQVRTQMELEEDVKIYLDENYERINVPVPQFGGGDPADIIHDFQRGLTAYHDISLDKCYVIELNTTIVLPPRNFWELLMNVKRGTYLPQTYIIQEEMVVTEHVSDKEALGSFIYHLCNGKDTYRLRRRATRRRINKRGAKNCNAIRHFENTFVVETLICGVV
Chain of UniProt Q96G25 (Q96G25 whole entry, looked up): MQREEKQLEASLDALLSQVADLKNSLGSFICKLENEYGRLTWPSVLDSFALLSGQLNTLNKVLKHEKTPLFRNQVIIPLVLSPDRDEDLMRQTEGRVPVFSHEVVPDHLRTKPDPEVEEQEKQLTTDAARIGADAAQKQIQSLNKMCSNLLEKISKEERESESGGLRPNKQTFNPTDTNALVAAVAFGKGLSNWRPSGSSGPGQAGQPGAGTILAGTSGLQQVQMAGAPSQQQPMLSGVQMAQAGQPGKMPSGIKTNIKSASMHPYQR
Chain of UniProt P14174 (P14174 whole entry, looked up): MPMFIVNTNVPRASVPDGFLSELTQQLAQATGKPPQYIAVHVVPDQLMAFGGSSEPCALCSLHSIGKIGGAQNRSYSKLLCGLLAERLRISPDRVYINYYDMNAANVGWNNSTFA
Chain of UniProt O15243 (O15243 whole entry, looked up): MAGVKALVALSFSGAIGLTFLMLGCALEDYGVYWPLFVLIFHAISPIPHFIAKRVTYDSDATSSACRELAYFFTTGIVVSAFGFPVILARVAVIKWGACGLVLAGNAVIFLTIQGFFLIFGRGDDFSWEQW

Target | log2 fold change (erlotinib) | log2 fold change [1] | log2 fold change [2] | log2 fold change [3] | log2 fold change [4] | log2 fold change [5] | log2 fold change [6] | log2 fold change [7] | log2 fold change (IRAK-1-4 Inhibitor I) | log2 fold change (ibrutinib) | log2 fold change [8] | log2 fold change (ralimetinib) | log2 fold change [9] | log2 fold change [10] | log2 fold change [11] | log2 fold change (pinometostat) | log2 fold change [12] | log2 fold change [13] | log2 fold change [14] | log2 fold change [15]
MED8 isoform 2 (UniProt Q96G25) | 0.017 | -0.19 | -0.056 | 0.035 | -0.031 | 0.152 | -0.153 | -0.196 | -0.051 | 0.038 | -0.216 | -0.013 | -0.081 | 0.05 | 0.06 | -0.043 | 0.016 | – | – | –
LAMP2 isoform 2 (UniProt P13473) | -0.072 | 0.02 | 0.041 | 0.082 | -0.022 | 0.088 | – | -0.007 | 0.127 | -0.007 | 0.012 | – | 0.115 | -0.713 (active) | – | -0.026 | 0.03 | 0.018 | 0.049 | -0.078
LMBRD1 (UniProt Q9NUN5) | 0.075 | -0.055 | 0.211 | -0.014 | 0.226 | 0.113 | -0.051 | -0.027 | – | 0.036 | 0.026 | 0.088 | -0.059 | -0.708 (active) | -0.022 | – | 0.088 | -0.142 | 0.033 | -0.086
MAP4 (UniProt E7EVA0) | 0 | -0.093 | -0.219 | 0.063 | -0.087 | 0.058 | -0.086 | -0.003 | -0.058 | -0.036 | -0.022 | 0.088 | 0.013 | -0.025 | 0.049 | 0.104 | -0.046 | 0.034 | -0.053 | 0.027
MFSD8 (UniProt Q8NHS3) | 0.047 | -0.018 | -0.012 | -0.089 | 0.009 | 0.166 | 0 | -0.054 | 0.062 | 0.13 | 0.036 | 0.19 | 0.067 | -0.446 (active) | 0.08 | 0.101 | – | -0.033 | -0.091 | 0.124
ITM2C (UniProt Q9NQX7) | -0.078 | -0.019 | 0.013 | -0.297 | -0.023 | 0.062 | -0.029 | 0.052 | – | -0.069 | -0.07 | -0.063 | -0.186 | -0.445 (active) | 0.036 | – | -0.368 | – | – | –
MAP3K20 isoform 2 (UniProt Q9NYL2) | -0.002 | -0.128 | 0.051 | 0.052 | -0.091 | – | – | -0.168 | -0.164 | – | -0.126 | – | 0.078 | 0.089 | – | -0.021 | 0.01 | -0.004 | 0.007 | -0.071
LGALS8 isoform 2 (UniProt O00214) | -0.011 | -0.034 | -0.282 | 0.062 | -0.038 | -0.059 | – | 0.036 | -0.027 | -0.262 | 0.049 | – | 0.092 | 0.123 | – | 0.11 | – | 0.043 | 0.039 | 0.096
LEPROT (UniProt O15243) | 0.06 | 0.034 | 0.081 | 0.088 | 0.119 | – | – | -0.058 | – | – | -0.037 | – | 0.142 | -0.777 (active) | – | – | – | -0.011 | 0.001 | 0.092
MIF (UniProt P14174) | 0.058 | 0.128 | 0.368 (active) | 0.033 | -0.07 | 0.034 | -0.037 | -0.069 | 0.017 | 0.039 | -0.014 | 0.071 | -0.119 | 0.052 | 0.04 | -0.043 | 0.201 | -0.057 | -0.029 | 0.133
LMBR1 isoform 3 (UniProt Q8WVP7) | 0.148 | -0.016 | -0.034 | 0.071 | -0.046 | 0.081 | -0.14 | -0.013 | -0.013 | -0.006 | -0.054 | -0.02 | -0.037 | -0.453 | -0.004 | 0.012 | – | 0.037 | 0.15 | -0.244
LRBA (UniProt P50851) | 0.007 | 0.024 | 0.068 | 0.002 | 0.031 | 0.051 | 0.011 | -0.002 | 0.015 | -0.02 | -0.006 | -0.023 | -0.059 | -0.091 | 0.005 | 0.008 | -0.005 | 0.012 | 0.015 | -0.004
MAPKAPK2 (UniProt P49137) | 0.033 | 0.059 | 0.186 | -0.011 | 0.064 | 0.008 | 0.207 | -0.069 | 0.039 | -0.009 | 0.267 (active) | 0.213 | -0.03 | -0.048 | -0.022 | -0.028 | -0.03 | 0.047 | 0.002 | -0.009
LYN isoform 2 (UniProt P07948) | -0.387 | 0.117 | -0.234 | -0.152 | 0.146 | – | – | -0.163 | 0.04 | – | -0.246 | – | 0.002 | -0.078 | – | 0.147 | -0.113 | – | – | –
MELK (UniProt Q14680) | 0.067 | -0.067 | 0.018 | 0.027 | 0.033 | 0.009 | – | 0.031 | 0.021 | 0.032 | -0.84 (active) | – | -0.085 | 0.092 | – | 0.013 | 0.337 | -0.027 | -0.086 | 0.011
MAP4K5 (UniProt Q9Y4K4) | -0.001 | 0.057 | 0.05 | 0.051 | 0.143 | -0.025 | -0.039 | – | -0.02 | 0.067 | -0.289 (active) | -0.045 | -0.057 | -0.034 | 0.034 | -0.014 | -0.046 | -0.083 | 0.152 | -0.02
LONP2 (UniProt Q86WA8) | 0.07 | -0.111 | 0.263 | 0.131 | -0.021 | 0.065 | 0.168 | 0.067 | -0.016 | -0.023 | -0.033 | 0.103 | -0.135 | 0.004 | -0.609 (active) | -0.008 | -0.271 | -0.037 | -0.002 | -0.009
MFSD11 (UniProt O43934) | – | 0.001 | 0.007 | – | 0.047 | 0.043 | – | -0.067 | 0.015 | 0.006 | -0.029 | – | -0.008 | – | – | -0.009 | 0.031 | 0.06 | 0.219 | 0.095
